uPA generation: qHTS for Inhibitors of Cell Surface uPA Generation; cell surface uPA generation assay, qHTS; 330,000 tested, 0.31% active; Potency, µM (series often up to 38.3 µM), for the others: at the top dose activity change, negative = inhibition, hits mostly inhibitors; active = well fitted inhibition curve with a large enough effect; inconclusive = small, poorly fitted or top-dose-only effect; inactive = no such curve, though single readings can be large or run the other way; tested in mouse RAW 264.7 cells; note: potency is the fitted concentration of half-maximal effect; % is set by controls: 0 for no effect and ±100 for the full control effect; nearly all actives have a fitted effect of over 55% in size
Giardia killer: Small Molecules that selectively kill Giardia lamblia: qHTS; Giardia lamblia trophozoite viability; activity change, % at 7.66 µM, hits read low; 340,000 tested, 0.15% active; AID 540267, 2011; in the data active = activity change below about -80%; inconclusive = between about -30% and that limit;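 note: parasites exposed to compound for two days anaerobically before the ATP read; % is set by controls: 0 for no effect and ±100 for the full control effect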
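Each well holds 100 Giardia trophozoites and compound. After two days (48 hrs) at 37 deg C in anaerobic conditions, ATP is quantified by luminescence.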
SW480 rerep: A quantitative high throughput screen for small molecules that induce DNA re-replication in SW480 colon adenocarcinoma cells; SW480 DNA re-replication, Hoechst DNA content imaging, 48 h; Potency, µM (top dose mostly 46.1 µM), for inactives: top-dose re-replication activation, hits mostly activators; 340,000 tested, 1.8% active; note: potency is the fitted concentration of half-maximal effect; % of control where 0% means no effect; nearly all actives have a fitted effect of over 55% in size
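SW480 cells exposed to compounds for 48 hr at 37 C, 5% CO2, then Hoechst-stained 40 min. Nuclear DNA content imaged by fluorescence scanning (405 nm excitation, 500-530 nm emission); re-replication scored as increased high-intensity nuclei.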
MCF10A rerep: A quantitative high throughput screen for small molecules that induce DNA re-replication in MCF 10a normal breast cells | MCF 10A DNA re-replication, Hoechst nuclear intensity, 48 h | Potency, µM (top dose mostly 46.1 µM), inactives show at the top dose activity, positive = re-replication, hits mostly activators | 350,000 tested, 2.9% active | AID 624296, 2012; note: potency is the fitted concentration of half-maximal effect; % of control where 0% means no effect; nearly all actives have a fitted effect of over 50% in size
An asterisk follows results filed as active; u = inconclusive; x = no result shown; [ ] = remark or other dose. Hits are enriched below; roughly 4.3% of the tested compounds scored in any of these assays. Unless noted, calls come from the whole dose curve; as a rule, active = well fitted activation curve with a large enough effect; inconclusive = small, poorly fitted or top-dose-only effect; inactive = no such curve, though single readings can be large or run the other way.

SMILES	uPA generation	Giardia killer	SW480 rerep	MCF10A rerep
COc1ccc(C(CNC(=O)c2ccc(C)c(S(=O)(=O)N3CCOCC3)c2)N2CCCC2)cc1 (stereo unspecified)	-29%	22	12%	-2%
O=C(c1ccc(Cn2c(=S)[nH]c3ccc(N4CCOCC4)cc3c2=O)cc1)N1CCN(c2ccc(F)cc2)CC1	-6%	-8	12%	4.6µM*
COc1ccc(Cc2nnc(NC(=O)c3cc(OC)cc(OC)c3)s2)cc1	u	-9	102%	13µM*
CCN(CC)c1ccc(/C=N/NC(=O)c2ccco2)c(O)c1	u	11	1.5µM*	21µM*
Cc1cccc(-n2c(SCC(=O)c3c(N)n(C4CC4)c(=O)[nH]c3=O)nnc2N2CCOCC2)c1	u	-13	1%	2%
Cc1ccc(S(=O)(=O)NCC(c2ccco2)N2CCc3ccccc3C2)cc1 (stereo unspecified)	3%	8	1%	25%
COc1ccc(Cn2nnnc2CN(Cc2cc3cc(C)ccc3[nH]c2=O)C2CCCC2)cc1	1%	-22	14%	23µM*
CC1(C)N=C(SCC(=O)Nc2ccc(Cl)cc2)C(c2ccccc2)=N1	-6%	1	4%	7%
O=C(NCC1CCCO1)C(c1ccc(F)cc1)N(Cc1ccc2c(c1)OCO2)C(=O)c1ccc(CN2CCOCC2)o1 (stereo unspecified)	5%	1	3%	-5%
Cc1ccc(Nc2nc(-c3ccncc3)nc3ccccc23)cc1	5%	-1	55%	9.2µM*
N#Cc1c(-c2ccccc2)c(-c2ccccc2)nn(CC(=O)NNC(=O)Nc2ccc(Cl)cc2)c1=O	1%	-1	u	u
COc1cc(NC(=O)CCCC(=O)OCC(F)(F)C(F)F)nc(OC)n1	7%	0	u	23µM*
Cc1ccc2[nH]c3c(c2c1)SC(C)(C)CC3=O	11%	-18	u	18µM*
CCn1c(SCC(=O)C(C)(C)C)nnc1-c1ccccn1	-9%	-14	1%	23µM*
C=CC[C@@H](CC(=O)N(CCO)Cc1ccccc1)C(=O)N[C@@H](COC(=O)[C@@H](CC=C)CC(=O)OC(C)(C)C)Cc1c[nH]c2ccccc12	5%	6	3%	u
Cc1cccc(OCCSc2nc(N)cc(N)n2)c1	0%	-22	16µM*	u
CC(C)=CCCC(C)CCO (stereo unspecified)	-5%	17	-12%	13%
Cc1ccc(-c2nc(CS(=O)CC(=O)NC3CC3)c(C)o2)cc1 (stereo unspecified)	-12%	-24	-2%	21µM*
COc1ncnc(-c2ccccc2)c1-c1ccccc1	-3%	6	0%	11%
O=c1c2ccccc2oc2ccc(NCCCn3ccnc3)cc12	4.5µM*	-10	0%	-15%
N#C/C(=C/c1cn(-c2ccccc2)nc1-c1cccc(OCc2ccc(F)cc2)c1)C(=O)NCCCn1ccnc1	-5%	-9	u	10µM*
COCCCNC(=O)c1c(N)n(/N=C/c2ccccn2)c2nc3ccccc3nc12	0%	1	u	u
Cc1nc(N2CCCCC2C)c2c(C)c(C(=O)Nc3cccc(C(F)(F)F)c3)sc2n1 (stereo unspecified)	6%	2	27%	18µM*
CCc1nc(SCC(=O)N2CCN(c3ccccc3)CC2)c2oc3ccccc3c2n1	x	9	-2%	9.2µM*
Nc1nc(NCc2cccc(Cl)c2)c2[nH]cnc2n1	x	-11	x	x
SMILES	uPA generation	Giardia killer	SW480 rerep	MCF10A rerep
COc1ccc(C2CC(c3ccc(Cl)cc3)=NN2C(C)=O)cc1 (stereo unspecified)	-1%	-4	-2%	10%
COc1cc(C=O)ccc1OCCCOc1ccc([N+](=O)[O-])cc1	-6%	11	-4%	2%
Cc1ccc(CSc2nc3ccccc3cc2C=O)cc1	-3%	13	2.6µM*	21µM*
C/C(=C\c1ccccc1)C(=O)NCCc1ccccc1	0%	6	2%	4%
O=C(NCCCOc1cccc(CN2CCCCC2)c1)c1ccc(Cl)c(Cl)c1	-10%	12	29µM*	u
Cc1ccc2nc(N/N=C\c3ccc([N+](=O)[O-])o3)nc(-c3ccccc3)c2c1	-1%	-99*	u	u
CCOc1cc(C(=O)N/N=C/C(Br)=C/c2ccccc2)cc(OCC)c1OCC	-5%	13	u	1.3µM*
Cc1n[nH]c(C)c1NC(=O)CSc1nnnn1-c1cccc(F)c1	11%	-3	12%	1%
CN(C)CCCN(Cc1cc2cc3c(cc2[nH]c1=O)OCO3)C(=S)Nc1ccccc1	-6%	-28	-3%	3%
CC(C)COc1cccc(-c2cc(C(=O)N/N=C/c3ccncc3)c3ccccc3n2)c1	-7%	-21	4%	18µM*
NS(=O)(=O)c1ccc(NC(=O)COC(=O)c2ccc([N+](=O)[O-])s2)cc1	0%	15	16µM*	4%
CN(C)CCCn1c(-c2ccccc2)nc(=S)c2c1CCCC2	5%	16	3.3µM*	-181%[0.0737 µM]
O=C(O)c1sc2cc(C(F)(F)F)cnc2c1-c1ccccc1	4%	12	-6%	5%
O=C(Nc1nc2ccccc2[nH]1)c1cccs1	-14%	-13	3%	15%
COc1ccc(-c2cc(-c3ccco3)[nH]c(=O)c2C#N)cc1	7%	-17	9%	13%
O=C(Oc1cccc2cccnc12)c1ccc(N2C(=O)C3C4CCC(C4)C3C2=O)cc1 (stereo unspecified)	-1%	-1	18µM*	15µM*
COc1cc(-c2ccc3c(=O)c4ccccc4sc3c2)cc(OC)c1OC	1%	0	0.65µM*	3.7µM*
C[C@H]1[C@@H](c2ccccc2)Oc2ccc(Cl)cc2S(=O)(=O)N1Cc1ccc(F)cc1F	1%	-26	u	3%
O=C(Cc1cccc(NC(=O)C2CCCN(C(=O)CCc3ccccc3)C2)c1)Nc1ccc(C(=O)N2CCCCC2)cc1 (stereo unspecified)	-20%	-7	21%	-32%
Cc1cc(C)nc(N(C#N)CCOc2ccc(Cl)cc2)n1	-2%	-2	-5%[9.22 µM]	u
CC[C@]12c3[nH]c4cc(-c5ccco5)ccc4c3CCN1C(=O)[C@@H](CC(=O)NCc1ccc(OC)c(OC)c1)C[C@@H]2C(=O)N1CCN(C(=O)c2ccco2)CC1	u	-8	4.1µM*	4%
CCOC(=O)COc1cccc2c(=O)n(CC(N)=O)ccc12	0%	-15	-7%	0%
O=S(Cc1ccc(Br)cc1)Cc1nnc(SCc2ccc(Br)cc2)n1-c1ccccc1 (stereo unspecified)	-8%	-19	u	23µM*
CSC[C@@H]1NC(=S)N(c2ccc(C)cc2)C1=O	-21%	-17	12%	-1%
CC1CCN(Cc2nnnn2CCCC(=O)NC(c2ccccn2)C(F)(F)F)CC1 (stereo unspecified)	1%	-16	3%	21µM*
CCn1c2ccccc2c2cc(/C=N/NC(=O)c3cccc(C)c3)ccc21	-6%	-5	u	5.8µM*
O=C(Nc1cccc(S(=O)(=O)Nc2ccc(Cl)cc2)c1)c1ccccn1	-12%	7	-10%	35%
BrC(=C\c1ccccc1)/C=N/Nc1nc2ccccc2[nH]1	-6%	5	u	8.2µM*
COC(=O)C1=C(C)NC(=O)/C1=C\c1cc(C)n(-c2ccccc2C)c1C	3%	-6	7%	27%

High-throughput results deposited in PubChem by National Center for Advancing Translational Sciences (NCATS).
